Source: PubChem BioAssay (NCATS)
Several values for one entry are separate records, joined by “and”; a condition that tells them apart may be missing. Identical values can stand only once. Records with an inconclusive call do not appear. Activity calls are given as the source filed them. Unless noted, calls follow the shape of the dose curve; as a rule, active = well fitted curve in the direction sought with a large enough effect; inconclusive = small, poorly fitted or top-dose-only effect, or another doubt; inactive = no such curve, though single readings can be large; an effect the other way counts as inactive or inconclusive.

Key:
[1] = biological target: Tyrosine-protein kinase Yes (Homo sapiens) (UniProt P07947); test: qHTS for small molecule inhibitors of Yes1 kinase: Primary Screen (AID 686947); also: nearly all actives have a fitted effect of over 60% in size; also: potency is read from the fitted curve at half-maximal effect
How it was run: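 ADP-Glo luminescence reports ADP formed by 4 nM Yes1 phosphorylating poly(E4Y) (0.3 mg/mL) with 0.1 mM ATP for 60 min at room temperature, following 20 min compound preincubation; normalised between DMSO wells with and without enzyme.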

[2] = qHTS for small molecule inhibitors of Yes1 kinase: Counter Assay (AID 686950);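 also: no kinase present so only ADP-Glo detection of a fixed ADP amount is tested; luminescence from ADP-Glo reporting ADP in a fixed ATP and ADP mixture; 0% = DMSO wells with ATP plus ADP and -100% = ATP-only wells without ADP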
How it was run: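 ADP-Glo luminescence read after a 60 min room-temperature incubation of compound with an ATP/ADP mix (0.08 mM/0.02 mM) and no kinase, following a 20 min compound preincubation. Signal scaled between ATP+ADP (max) and 0.1 mM ATP-only (min) wells; Tris pH 7.5, Mg2+, DTT.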

[3] = qHTS Assay for Identifying Gametocytocidal Compounds (AID 743244); also: potency is read from the fitted curve at half-maximal effect;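 as to max response: % is scaled to controls: 0 for no effect and ±100 for the full control effect; actives lower the fluorescent signal which means gametocytes are killed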; conditions: P. falciparum 3D7 stage III-V gametocytes, alamarBlue, 72 h; max response: stronger effect = lower value
How it was run: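 Compounds are pinned into medium, gametocytes (stage III–V, 3D7, 20,000 cells/well) added, and plates held 72 h at 37 °C in 5% CO2. AlamarBlue follows for 24 h before fluorescence reading.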

[4] = qHTS profiling for inhibitors of Plasmodium falciparum (3D7) proliferation (AID 743322; call rule not given here;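 also: infected erythrocytes exposed to compound for 72 h before lysis; 100% = DMSO vehicle wells and 0% = 0.29 µM artemisinin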); conditions: P. falciparum 3D7 proliferation; at 28.7 µM (top of the series) unless noted
How it was run: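 Parasite DNA was quantified by SYBR Green I fluorescence (ex 485, em 535 nm) after overnight lysis in saponin/Triton buffer at room temperature. Cultures at 0.3% parasitemia and 2.5% hematocrit were first exposed to compound for 72 h at 37 C; signals were normalised to artemisinin (0.29 uM) and vehicle wells.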

[5] = qHTS profiling for inhibitors of Plasmodium falciparum (DD2) proliferation (AID 743323; call rule not given here); conditions: lower = more inhibition; at 28.7 µM (top of the series) unless noted
How it was run: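 P. falciparum Dd2-infected erythrocytes (0.3% parasitemia, 2.5% hematocrit) exposed 72 h at 37 C, 5% CO2. Lysis with SYBR Green, overnight at room temperature, fluorescence 485/535 nm; normalized to 0.29 uM artemisinin and DMSO.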

Tyrosine-protein kinase Yes (Homo sapiens), sequence (P07947 whole entry, looked up): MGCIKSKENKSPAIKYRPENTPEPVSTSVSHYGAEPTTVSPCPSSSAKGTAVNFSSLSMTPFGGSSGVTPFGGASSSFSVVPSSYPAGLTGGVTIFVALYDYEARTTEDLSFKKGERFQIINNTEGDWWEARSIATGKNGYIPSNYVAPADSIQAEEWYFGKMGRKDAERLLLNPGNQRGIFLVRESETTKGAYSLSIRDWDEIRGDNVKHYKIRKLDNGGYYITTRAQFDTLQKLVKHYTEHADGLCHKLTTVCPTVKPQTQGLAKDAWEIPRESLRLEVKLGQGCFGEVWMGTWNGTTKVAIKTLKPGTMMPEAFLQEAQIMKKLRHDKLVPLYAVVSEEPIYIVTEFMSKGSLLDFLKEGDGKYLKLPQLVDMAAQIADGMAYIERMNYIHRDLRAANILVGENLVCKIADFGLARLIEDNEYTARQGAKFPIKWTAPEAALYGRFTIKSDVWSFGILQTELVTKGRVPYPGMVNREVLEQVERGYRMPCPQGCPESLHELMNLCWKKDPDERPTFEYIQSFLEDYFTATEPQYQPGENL

Structure (SMILES)	Potency [1]	outcome [2]	max response [3]	remaining parasite growth % (stronger effect = lower value) [4]	activity, percent of control [5]	Potency [3]
CCCS(=O)(=O)Nc1ccc(F)c(C(=O)c2c[nH]c3ncc(Cl)cc23)c1F	173 nM (active)	inactive	35.4% (inactive)	90.9%	83.1%	
O=C(Nc1ccc(F)c(C(F)(F)F)c1)Nc1nnc(-c2ccncc2)s1	inactive	inactive	6.18% (inactive)	94.5%	90%	
CN(C)c1ccc(Nc2nc(N)n(C(=O)c3c(F)cccc3F)n2)cc1	772 nM (active)	inactive	-28% (inactive)	4.41%	8.82%	
Cc1cc([C@@H](C)Nc2ccccc2C(=O)O)c2nc(N3CCOCC3)cc(=O)n2c1	inactive	inactive	-4.48% (inactive)	50.6%	29.8%	
CCOc1ccc(Cc2cc([C@@H]3O[C@H](CO)[C@@H](O)[C@H](O)[C@@H]3O)ccc2Cl)cc1	inactive	inactive	10.7% (inactive)	46.7%	101%	
CN(C)C(=O)c1ccc(S(=O)(=O)c2ccc(NC(=O)[C@@](C)(O)C(F)(F)F)c(Cl)c2)cc1	inactive	inactive	2.79% (inactive)	67.3%	97.4%	
Cc1cc(SCc2sc(-c3ccc(C(F)(F)F)cc3)nc2C)ccc1OCC(=O)O	inactive	inactive	25.7% (inactive)	106% and 98.8%	99.9% and 82.6%	
Cc1cc(-c2nnc3n2CCCCC3)c(C)n1-c1ccc(F)cc1	34500 nM (active)	inactive		7.99%	9.31%	18700 nM (active)
O=c1[nH]c(-c2ccc(C(F)(F)F)cc2)nc2c1CSCC2	inactive	inactive	12% (inactive)	106%	103%	
C[C@@H]1C[C@H]2[C@@H]3CCC4=CC(=O)C=C[C@]4(C)C3(F)[C@@H](O)C[C@]2(C)[C@@]1(O)C(=O)CO (stereo not given in full)	34500 nM (active)	inactive	2.96% (inactive)	109%	95.7%	
Cn1cc(-c2ccc3nnc(C(F)(F)c4ccc5ncccc5c4)n3n2)cn1	inactive	inactive	-4.32% (inactive)	40.4%	62.2%	
c1ccc(-c2nn3c(c2-c2ccnc4cc(OCCN5CCOCC5)ccc24)CCC3)nc1	8670 nM (active)	inactive	-4.63% (inactive)	81.9%	81.5%	
CS(=O)(=O)Oc1ccc2c(NC(N)=O)c(C(=O)c3ccc(Cl)cc3Cl)oc2c1	inactive	inactive	25% (inactive)	75.4%	83.2%	
CC(c1cc2ccccc2s1)N(O)C(N)=O (stereo not given)	inactive	inactive	2.55% (inactive)	101% [at 57.5 µM]	101% [at 57.5 µM]	
COc1ccccc1[C@H](c1cccc2ccccc12)[C@@](C)(C#N)C(=O)N1CCC(c2cccc(C(F)(F)F)c2)CC1	inactive	inactive	-0.358% (inactive)	1.65%	1.44%	
COc1cc(Nc2ncc3c(n2)-c2ccc(Cl)cc2C(c2c(F)cccc2OC)=NC3)ccc1C(=O)O	21.8 nM (active)	inactive	-8.12% (inactive)	89.5%	78.1%	
CCN(CCCO)CCCOc1ccc2c(Nc3cc(CC(=O)Nc4cccc(F)c4)[nH]n3)ncnc2c1	387 nM (active)	inactive		-1.31%	1.34%	743 nM (active)
CCc1ccc(CCOc2ccc(CC3SC(=O)NC3=O)cc2)nc1 (stereo not given)	1730 nM (active)	inactive	40% (inactive) and -8.95% (inactive)	92%	103%	
CCCS(=O)(=O)Nc1ccc(F)c(C(=O)c2c[nH]c3ncc(-c4ccc(Cl)cc4)cc23)c1F	1370 nM (active)	inactive	14.6% (inactive)	17.1%	22.9%	
COCC(=O)NCC=Cc1ccc2ncnc(Nc3ccc(Oc4ccc(C)nc4)c(C)c3)c2c1	5470 nM (active)	inactive	-4.65% (inactive)	28.2%	24.1%	
COc1ccc(C2=N[C@H](c3ccc(Cl)cc3)[C@H](c3ccc(Cl)cc3)N2C(=O)N2CCNC(=O)C2)c(OC(C)C)c1	12200 nM (active)	inactive	18.2% (inactive)	52.3%	50.5%	
CCC(C)n1ncn(-c2ccc(N3CCN(c4ccc(OC[C@H]5CO[C@](Cn6cncn6)(c6ccc(Cl)cc6Cl)O5)cc4)CC3)cc2)c1=O (stereo not given in full)	inactive	inactive	3.11% (inactive)	3.74%	7.7%	
O=C(C=Cc1ccc(/C=C/C(=O)Nc2ccc(C3=NCCN3)cc2)cc1)Nc1ccc(C2=NCCN2)cc1	inactive	inactive	6.08% (inactive)	15.9%	27.3%	
Cc1cc(-c2ccc(CC(=O)Nc3ccc(-c4cccnc4)cc3)cc2)ccn1	inactive	inactive	17.3% (inactive)	75%	88.9%	
CCOC(=O)C1=C[C@@]2(CC)CCCN3CCc4c(n1c1ccccc41)[C@H]32	inactive	inactive	-2.64% (inactive)	66.2% [at 18.4 µM]	56.5% [at 18.4 µM]	
CCCc1nn(C)c2c(=O)[nH]c(-c3cc(S(=O)(=O)N4CCN(C)CC4)ccc3OCC)nc12	inactive	inactive	18.4% (inactive)	98.3%	102%	
CN(C(=O)c1ccc(F)cc1C(F)(F)F)C1CCN(c2nnc(-c3ccnn3C)c3ccccc23)CC1	inactive	inactive	1.04% (inactive)	59.4%	71.6%	
CCOc1cc(C=C2C(=O)N(c3ccccc3)N=C2C)cc(Cl)c1OCC(=O)OC	inactive	inactive	28.7% (inactive)	88.1%	92.3%	
Cc1cc(C=c2sc3nc4ccccc4n3c2=O)c(C)n1-c1ccccc1	inactive	inactive	11.9% (inactive)	37.9%	101%	
